Screening results: PubChem BioAssay, several laboratories
phage Ecoli inh – E. coli growth loss with phage present | growth absorbance | inhibition, % at 11.9 µM | 360,000 compounds, 0.26% hits; in the data active = inhibition above about 11%
E coli growth-1 – reduces bacterial viability in AddAB counter-screen | E. coli V3065 growth, OD600 absorbance, 18 h | inhibition, % at 11.9 µM | 330,000 compounds, 0.27% hits;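 active = inhibition above the campaign's mean inhibition across all tested compounds plus 3 SD, cut at about 9.9% in these data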;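 also: uninfected addAB+ strain grown without phage in ampicillin broth; 0% = DMSO wells and 100% = ciprofloxacin 0.95 µg/ml wells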
Tat export inh – inhibitors of E. coli Tat protein transport; E. coli MC4100 TorA-mCherry Tat export, fluorescence; inhibition, % at 10 µM; 340,000 compounds, 0.036% hits;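 active = mean replicate inhibition at least 50% and at least half of replicates individually reaching 50%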;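 also: exported cargo escapes ClpAP degradation while cytoplasmic cargo is degraded and loses fluorescence; 0% = median of neutral control wells and 100% = median of NaSCN control wells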
E coli growth-2 – blocks Escherichia coli growth. OD600, 23 h; hits give low values. OD600 absorbance (concentration not given with the values). 330,000 compounds, 0.21% hits;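 active = OD600 absorbance below the run mean of sample wells minus 3.6 SD, in any replicate, cut at about 0.56 in these data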
AddAB inh – less growth of phage-infected E. coli with AddAB; E. coli expressing H. pylori AddAB, absorbance growth; 330,000 compounds, 0.29% hits; AID 435030; inhibition, % at 11.9 µM; in the data active = inhibition above about 12%;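 also: 0% = vehicle wells of infected cells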
AddAB confirm – growth loss of T4-infected E. coli expressing H. pylori AddAB, confirmed; shares compounds with AddAB inh; E. coli V3065 expressing H. pylori AddAB, T4 phage, OD; T4 phage with gene 2 nonsense mutations; inhibition, % at 11.9 µM; 880 compounds, 64% hits;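 active = mean inhibition above a set limit taken from the earlier primary screen, cut at about 13% in these data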;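 also: higher means less bacterial growth since AddAB block lets phage replicate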
RecBCD counter – reduces growth of phage-infected RecBCD+ E. coli, AddAB inhibitor counter-screen; shares compounds with AddAB inh; E. coli V66 + mutant T4 phage, OD growth; inhibition, % at 11.9 µM; 880 compounds, 73% hits; AID 488955;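 active = mean inhibition above the mean of solvent-only control wells plus 3 SD, cut at about 4% in these data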;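 also: optical density read after an 18 h incubation at 37 °C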
bact viab count – counter-screen for AddAB inhibitors: inhibitors of bacterial viability; shares compounds with AddAB inh; inhibition, % at 11.9 µM; 880 compounds, 35% hits; absorbance (AddAB counterscreen); in the data active = inhibition above about 25%
RecBCD conf – confirmation: growth loss of phage-infected RecBCD+ E. coli (RecBCD inhibitor screen) | shares compounds with phage Ecoli inh | E. coli V66 + T4 2- phage, growth OD | inhibition, % at 11.9 µM | 890 compounds, 45% hits;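 active = mean inhibition over triplicates exceeding the hit threshold derived in the original primary screen, cut at about 11% in these data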
Ecoli viability – bacterial viability inhibition counter-screen for RecBCD. shares compounds with phage Ecoli inh. E. coli viability, absorbance (OD) growth. inhibition, % at 11.9 µM. 890 compounds, 29% hits; in the data active = inhibition above about 20%;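 also: E. coli strain V66 grown with compound alone and no phage infection; 0% = bacteria with DMSO vehicle only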
AddAB counter – growth loss of phage-infected AddAB E. coli, RecBCD counter-screen; shares compounds with phage Ecoli inh; E. coli expressing H. pylori AddAB + T4 phage, OD growth; gene 2 mutant T4, recBCD-deleted host; inhibition, % at 11.9 µM; 890 compounds, 45% hits; AID 651984;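 active = mean inhibition above the solvent-only control wells' mean plus 3 SD, cut at about 22% in these data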;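 also: higher means less bacterial growth from phage killing when AddAB is blocked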
Numbers without * were called inactive; / = not tested or not shown. Most compounds without a hit are left out; they make up all but 0.5% or so of the library.

SMILES	phage Ecoli inh	E coli growth-1	Tat export inh	E coli growth-2	AddAB inh	RecBCD conf	Ecoli viability	AddAB counter	others
O=C(O)CC1S/C(=N/N=Cc2ccccn2)NC1=O (stereo not given)	/	/	/	0.64	/	/	/	/
CCOC(=O)C1=Nc2ccccc2C1=[N+]=[N-]	91*	96*	11	/	98*	98*	99*	101*	AddAB confirm=100*;RecBCD counter=98*;bact viab count=101*
O=C1NCCN1c1ncc([N+](=O)[O-])s1	98*	101*	21	0.066*	100*	96*	97*	101*	AddAB confirm=96*;RecBCD counter=95*;bact viab count=96*
O=C1NC(=S)S/C1=C\C=C\c1ccc([N+](=O)[O-])o1	96*	/	68*	0.07*	/	99*	99*	99*
CCn1cc(C(=O)O)c(=O)c2cc(F)c(N3CCN(C(=S)NC(=O)c4ccc(F)c(F)c4)CC3)cc21	99*	98*	91*	0.07*	98*	103*	103*	104*	AddAB confirm=100*;RecBCD counter=87*;bact viab count=99*
CCCCNC(=O)OC1CC2CCC(=O)N3CCC(C1)C23 (stereo not given)	/	/	/	0.7	/	/	/	/
C/C(C=NN1CCN(Cc2ccccc2)CC1)=C\c1ccccc1	/	/	/	0.69	/	/	/	/
O=c1[nH]c(=O)n([C@H]2C[C@H](O)[C@@H](CO)O2)cc1F	87*	84*	45	/	100*	79*	79*	91*	AddAB confirm=81*;RecBCD counter=69*;bact viab count=77*
CCCCC(=O)NC(c1ccccc1)c1ccc2cccnc2c1O (stereo not given)	24*	31*	-9	/	26*	12*	16	29*	AddAB confirm=27*;RecBCD counter=25*;bact viab count=24
CC(=NNC(=S)N1CCCCC1)c1ccccn1	4	/	/	/	/	/	/	/
Nc1ncnc2c1ncn2C1O[C@H](CO)[C@@H](O)[C@@H]1O (stereo not given in full)	1	-2	-5	/	-1	/	/	/
COc1cccc(C=NNC(=O)C(=O)NN=Cc2cccc(OC)c2O)c1O	/	/	/	0.71	/	/	/	/
Nc1ccc(S(=O)(=O)Nc2nccs2)cc1	12*	15*	2	0.65	29*	6	4	27*	AddAB confirm=10;RecBCD counter=5.5*;bact viab count=16
O=C(c1ccc([N+](=O)[O-])o1)N1CCc2ccccc21	21*	94*	6	0.46*	97*	10	13	98*	AddAB confirm=102*;RecBCD counter=20*;bact viab count=84*
CC(C)CC(NC(=O)c1nc[nH]c1C(=O)NC(CCCCNC(=O)OC(C)(C)C)C(=O)OC(C)(C)C)C(=O)OCc1ccccc1 (stereo not given)	/	/	/	0.72	/	/	/	/
CC(=NNC(=O)CSc1nc2ccccc2c(=O)n1-c1ccccc1C)c1cccs1	/	/	/	0.69	/	/	/	/
Cc1cc(C=NN2CCN(C)CC2)c(C)n1-c1ccc(Cl)cc1	/	/	/	0.68	/	/	/	/
CN1CCN(C(c2ccccn2)c2cc(Cl)c3cccnc3c2O)CC1 (stereo not given)	8	-1	-7	0.62	5	/	/	/
CCCC(=O)NC(c1ccc(Cl)cc1Cl)c1ccc2cccnc2c1O (stereo not given)	24*	27*	-1	/	20*	16*	19	25*	AddAB confirm=20*;RecBCD counter=20*;bact viab count=19
CCOC(=O)C1CN(c2cc3c(cc2F)c(=O)c(C(=O)O)cn3CC)OC1C(=O)OCC (stereo not given)	4	-1	0	0.66	3	/	/	/
CCOC(=O)CCC(=O)O[C@H]1[C@H](O[C@@H]2[C@@H](C)[C@H](O[C@H]3C[C@@](C)(OC)[C@@H](O)[C@H](C)O3)[C@@H](C)C(=O)O[C@H](CC)[C@@](C)(O)[C@H](O)[C@@H](C)C(=O)[C@H](C)C[C@@]2(C)O)O[C@H](C)C[C@@H]1N(C)C	26*	22*	19	/	25*	14*	15	9
O=C(O)c1cn(C2CC2)c2cc(N3CCN(S(=O)(=O)c4ccc5c(c4)OCCO5)CC3)c(F)cc2c1=O	93*	97*	12	0.082*	99*	102*	102*	103*	AddAB confirm=98*;RecBCD counter=98*;bact viab count=101*
CNCC(CC1CCCCC1)NCC(CO)NCC1(c2ccccc2)CC1 (stereo not given)	/	/	/	0.68	/	/	/	/
O=C(CNC(=O)c1ccccc1)N/N=C/c1ccc([N+](=O)[O-])o1	20*	23*	0	/	28*	15*	13	82*	AddAB confirm=98*;RecBCD counter=10*;bact viab count=29*
Cc1ccc(CN2CCN(N=Cc3cccc([N+](=O)[O-])c3)CC2)cc1	/	/	/	0.63	/	/	/	/
SMILES	phage Ecoli inh	E coli growth-1	Tat export inh	E coli growth-2	AddAB inh	RecBCD conf	Ecoli viability	AddAB counter	others
Cn1cc(C(=O)c2ccc(Cl)cc2Cl)cc1C(=O)NN=C(N)COc1ccc(F)cc1	/	/	/	0.76	/	/	/	/
CC(=O)OCC1=C(C(=O)O)N2C(=O)C(NC(=O)c3ccc(F)cc3)C2SC1 (stereo not given)	2	0	-3	0.68	0	/	/	/
COC(=O)[C@@]1(Cc2ccc(F)cc2)C2c3cc(C(=O)N(C)C)n(CCc4ccccn4)c3CC2CN1C(=O)c1ccccc1 (stereo not given in full)	/	/	/	0.67	/	/	/	/
Cc1ccc(OCC(=O)Nc2ccc3c(c2)CCC3)c([N+](=O)[O-])n1	5	1	-3	0.69	1	/	/	/
CCN(CC)CCNC(=O)c1cn(CC)c2cc(N3CCN(C)CC3)c(F)cc2c1=O	96*	98*	35	0.056*	100*	65*	102*	100*	AddAB confirm=99*;RecBCD counter=100*;bact viab count=98*
CC(=O)NC(C)c1cc(Cl)c2cccnc2c1O (stereo not given)	0	-9	-6	0.63	-7	/	/	/
COc1ccc2c(c1)[n+](=O)c(C(C)=O)c(C)n2[O-]	1	0	3	0.69	1	/	/	/
CCN1CCN(c2cc3c(cc2F)c(=O)c(C(=O)O)cn3C2CC2)CC1	102*	100*	146*	0.064*	99*	102*	104*	103*	AddAB confirm=99*;RecBCD counter=100*;bact viab count=99*
CNC(=O)Cn1ncc2c(C)n(Cc3ccc(C)cc3)c(C)c2c1=O	2	0	-1	0.64	0	/	/	/
S=C(NCc1ccccc1Cl)Nc1ccccc1Cl	3	3	1	0.65	9	/	/	/
COc1ccc2nc(NC(=O)CCNC(=O)c3ccco3)sc2c1	12*	14*	-9	0.58	16*	8	12	11	AddAB confirm=14*;RecBCD counter=12*;bact viab count=14
C/C(C=NNC(=O)Cc1cccn1C)=C\c1ccccc1	/	/	/	0.65	/	/	/	/
CNC(=O)C1CCC(=O)N1 (stereo not given)	/	/	/	0.69	/	/	/	/
O=C(NNC(=O)c1ccc2ccccc2c1O)c1ccccc1Cl	12*	15*	-4	0.71	14*	-1	0	6	AddAB confirm=10;RecBCD counter=10*;bact viab count=8
CCN1C(=O)C2C(c3ccc(-c4ccc(OC)cc4)c(OC)c3)N[C@@](Cc3ccccc3)(C(=O)OC)C2C1=O (stereo not given in full)	/	/	/	0.69	/	/	/	/
COc1ccc(C)cc1NC(=O)NNC(=O)c1cc2ccccc2cc1O	13*	15*	-3	0.64	16*	3	3	6	AddAB confirm=17*;RecBCD counter=14*;bact viab count=12
CC(NC(=O)c1nc[nH]c1C(=O)NC(C)C(=O)OC(C)(C)C)C(=O)OC(C)(C)C (stereo not given)	/	/	/	0.66	/	/	/	/
Cc1[nH]c(N=Nc2ccccc2)nc1N=Nc1ccccc1	12*	16*	-3	/	14*	3	4	20	AddAB confirm=10;RecBCD counter=8.2*;bact viab count=16
